{"source": "the supplement of paper PMC13380429", "note": "Values without a mark were called inactive.", "data": [{"tested_on": "Vero E6 infected with SARS-CoV-2", "test": "inhibition of SARS-CoV-2 cytopathic effect; higher = more antiviral protection, active = above 15", "conditions": "1 nM; 48 h", "units": {"inhibition of SARS-CoV-2 cytopathic effect": "%"}, "values": [{"smiles": "Cc1csc(S(=O)(=O)N(CC(C)C)c2cc3c(cc2OCc2ccc(C(=O)O)cc2)CCC3)n1", "inhibition of SARS-CoV-2 cytopathic effect": -2.46}, {"smiles": "N=C(N)Nc1ccc(C(=O)Oc2ccc3cc(C(=N)N)ccc3c2)cc1", "note": "[nafamostat]", "inhibition of SARS-CoV-2 cytopathic effect": 1.66}, {"smiles": "CC(C)SC(=N)N", "note": "[S-isopropylisothiourea]", "inhibition of SARS-CoV-2 cytopathic effect": 1.63}, {"smiles": "O=C(NCC(=O)N1CCCC1)Nc1ccc2cnccc2c1", "inhibition of SARS-CoV-2 cytopathic effect": -2.26}, {"smiles": "CCC(CC)O[C@@H]1C=C(C(=O)O)C[C@H](N)[C@H]1NC(C)=O", "note": "[oseltamivir-carboxylate]", "inhibition of SARS-CoV-2 cytopathic effect": -1.71}, {"smiles": "O=C(c1ccc(CN2CCOCC2)cc1)N1CCN(C2CC2)CC1", "note": "[bavisant]", "inhibition of SARS-CoV-2 cytopathic effect": 0.41}, {"smiles": "Cc1ccc(NC(=O)c2cccc(N(C)C)c2)cc1NC(=O)c1ccc(O)cc1", "inhibition of SARS-CoV-2 cytopathic effect": -3.41}, {"smiles": "CC(=O)[C@H]1CC[C@H]2[C@@H]3CCC4=CC(=O)CC[C@]4(C)[C@H]3CC[C@]12C", "note": "[progesterone]", "inhibition of SARS-CoV-2 cytopathic effect": -0.08}, {"smiles": "N[C@@H](C(=O)O)c1ccc(C(=O)O)c(O)c1", "note": "(racemic) [4-carboxy-3-hydroxyphenylglycine-(RS)]", "inhibition of SARS-CoV-2 cytopathic effect": -0.15}]}, {"tested_on": "Vero E6 infected with SARS-CoV-2", "test": "inhibition of SARS-CoV-2 cytopathic effect; higher = more antiviral protection, active = above 15", "conditions": "8.33 nM; 48 h", "units": {"inhibition of SARS-CoV-2 cytopathic effect": "%"}, "values": [{"smiles": "CC(C)=CCC[C@](C)(O[C@@H]1O[C@H](CO)[C@@H](O)[C@H](O)[C@H]1O)[C@H]1CC[C@]2(C)[C@@H]1[C@H](O)C[C@@H]1[C@@]3(C)CC[C@H](O)C(C)(C)[C@@H]3CC[C@]12C", "note": "[ginsenoside-C-K]", "inhibition of SARS-CoV-2 cytopathic effect": 3.09}, {"smiles": "C=C(C)CN1CC[C@]23c4c5ccc(O)c4O[C@H]2c2[nH]c4ccccc4c2C[C@@]3(O)C1C5", "inhibition of SARS-CoV-2 cytopathic effect": -1.87}, {"smiles": "C[C@]1(COc2ccc(N3CCC(Oc4ccc(OC(F)(F)F)cc4)CC3)cc2)Cn2cc([N+](=O)[O-])nc2O1", "note": "[delamanid]", "inhibition of SARS-CoV-2 cytopathic effect": 0.01}, {"smiles": "Nc1ncnc2c1c(-c1ccc(Oc3ccccc3)cc1)nn2C1CCCC1", "inhibition of SARS-CoV-2 cytopathic effect": 1.32}, {"smiles": "C1=C2CCCN[C@H]2[C@@H]2C[C@H]1[C@H]1CCCCN1C2", "note": "[aloperine]", "inhibition of SARS-CoV-2 cytopathic effect": 2.25}, {"smiles": "COc1cc(NC(=O)c2ccc(-c3ccc(Cl)cc3)o2)cc(OC)c1", "inhibition of SARS-CoV-2 cytopathic effect": 0.3}, {"smiles": "C=C[C@H]1CN2CC[C@H]1C[C@@H]2[C@@H](O)c1ccnc2ccc(OC)cc12", "note": "[quinidine]", "inhibition of SARS-CoV-2 cytopathic effect": -5.1}, {"smiles": "CC(=O)N[C@H](Cc1ccc2ccccc2c1)C(=O)N[C@H](Cc1ccc(Cl)cc1)C(=O)N[C@H](Cc1cccnc1)C(=O)N[C@@H](CO)C(=O)N[C@@H](Cc1ccc(O)cc1)C(=O)N[C@H](CCCNC(N)=O)C(=O)N[C@@H](CC(C)C)C(=O)N[C@@H](CCCNC(=N)N)C(=O)N1CCC[C@H]1C(=O)N[C@H](C)C(N)=O", "note": "[cetrorelix]", "inhibition of SARS-CoV-2 cytopathic effect": -2.29}, {"smiles": "CC(=O)Nc1cccc(-n2c(=O)n(C3CC3)c(=O)c3c(Nc4ccc(I)cc4F)n(C)c(=O)c(C)c32)c1", "note": "[trametinib]", "inhibition of SARS-CoV-2 cytopathic effect": -7.51}, {"smiles": "Clc1ccc(-c2nc3sccn3c2/C=N/OCc2ccc(Cl)c(Cl)c2)cc1", "inhibition of SARS-CoV-2 cytopathic effect": -0.99}, {"smiles": "C[C@H]1CNCCCN1S(=O)(=O)c1cccc2cncc(F)c12", "note": "[ripasudil]", "inhibition of SARS-CoV-2 cytopathic effect": 0.41}, {"smiles": "COc1ccc(-n2[nH]c3c4c(ncc3c2=O)CCCCC4)cc1", "inhibition of SARS-CoV-2 cytopathic effect": 0.11}, {"smiles": "N[C@@H]1CONC1=O", "note": "[cycloserine-(D)]", "inhibition of SARS-CoV-2 cytopathic effect": -4.07}, {"smiles": "C[C@@H](N)c1ccc(C(=O)Nc2ccnc3[nH]ccc23)cc1", "inhibition of SARS-CoV-2 cytopathic effect": -1.06}, {"smiles": "CCn1cc(C(=O)O)c(=O)c2cc(F)c(N3CCNC(C)C3)c(F)c21", "note": "(stereo not given) [lomefloxacin]", "inhibition of SARS-CoV-2 cytopathic effect": -0.12}, {"smiles": "CC(C)CCC[C@@H](C)[C@H]1CC[C@H]2[C@@H]3CC=C4C[C@@H](O)CC[C@]4(C)[C@H]3CC[C@]12C", "note": "[cholesterol]", "inhibition of SARS-CoV-2 cytopathic effect": 1.96}, {"smiles": "O=C1c2ccccc2C(Cc2ccnc(F)c2)(Cc2ccnc(F)c2)c2ccccc21", "inhibition of SARS-CoV-2 cytopathic effect": 0.21}, {"smiles": "Nc1ccn([C@H]2CC[C@@H](CO)O2)c(=O)n1", "note": "[zalcitabine]", "inhibition of SARS-CoV-2 cytopathic effect": -1.89}, {"smiles": "CCCn1c(=O)c2[nH]c(C3CCCC3)nc2n(CCC)c1=O", "inhibition of SARS-CoV-2 cytopathic effect": 2.47}, {"smiles": "C[C@]12CC[C@H](O)C[C@H]1CC[C@@H]1[C@@H]2CC[C@]2(C)[C@@H](c3ccc(=O)oc3)C[C@H]3O[C@]132", "note": "[resibufogenin]", "inhibition of SARS-CoV-2 cytopathic effect": -2.33}, {"smiles": "c1ccc(Cn2c(N3CCNCC3)nc3ccccc32)cc1", "note": "[lerisetron]", "inhibition of SARS-CoV-2 cytopathic effect": -0.34}]}]}
